# In PubChem BioAssay (NCATS):
# Several values for one entry are separate records, joined by “and”; a condition that tells them apart may be missing. Equal values may be shown once. Results filed as inconclusive are left out. Entries that show only a call come without a potency. A number with no mark means an inactive call. Activity calls are given as the source filed them. Calls follow the shape of the dose curve; as a rule, active = well fitted inhibition curve with a large enough effect; inconclusive = small, poorly fitted or top-dose-only effect; inactive = flat fitted curve, though single readings scatter.
# Tests used:
# KB-3-1 = assay: Cytotoxic Profiling of Annotated Libraries Using Quantitative High-Throughput Screening (AID 1296008); conditions: Five cell lines viability, CellTiter-Glo ATP luminescence, 48-72 h; max response: hits give low values
# In short: (§1)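 Cytotoxicity was measured as CellTiter-Glo ATP luminescence, read after 10 min at room temperature. Compound treatment of the cells lasted 48 or 72 hr at 37 degrees Celsius in a qHTS format.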
# NIH3T3 [1] = assay: as above; conditions: Five cell lines viability, CellTiter-Glo ATP luminescence, 48-72 h; max response: hits give low values
# In short: as §1
# MCC-13 = assay: qHTS assay to identify novel small-molecules to repurpose for Merkel cell carcinoma treatment (AID 1296009); conditions: MCC and control cell lines, CellTiter-Glo viability, 72 h; series mostly up to 46 µM; also: potency is read from the fitted curve at half-maximal effect
# In short: (§2)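 72 hr, 37 degree celsius; NPC 8-pt / MIPE 11-pt dose response; compound pinned in DMSO; CellTiter-Glo, 10 min RT, luminescence; normalized to no-cell and DMSO controls.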
# MCC-26 = assay: as above; conditions: MCC and control cell lines, CellTiter-Glo viability, 72 h; series mostly up to 46 µM
# In short: as §2
# MKL-1 = assay: as above; conditions: MCC and control cell lines, CellTiter-Glo viability, 72 h; series mostly up to 46 µM
# In short: as §2
# MKL-2 = assay: as above; conditions: MCC and control cell lines, CellTiter-Glo viability, 72 h; series mostly up to 46 µM
# In short: as §2
# UISO = assay: as above; conditions: MCC and control cell lines, CellTiter-Glo viability, 72 h; series mostly up to 46 µM
# In short: as §2
# WaGa = assay: as above; conditions: MCC and control cell lines, CellTiter-Glo viability, 72 h; series mostly up to 46 µM
# In short: as §2
# NIH3T3 [2] = assay: as above; conditions: MCC and control cell lines, CellTiter-Glo viability, 72 h; series mostly up to 44.8 µM
# In short: as §2
# HEK293T = assay: as above; conditions: MCC and control cell lines, CellTiter-Glo viability, 72 h; at 44.8 µM (top of the series) unless noted
# In short: as §2
# Also: nearly all actives have a fitted effect of over 60% in size.
Structure (SMILES),max response (KB-3-1),max response (NIH3T3 [1]),Potency (MCC-13),Potency (MCC-26),Potency (MKL-1),Potency (MKL-2),Potency (UISO),Potency (WaGa),outcome (NIH3T3 [1]),Potency (NIH3T3 [2]),outcome (HEK293T),outcome (KB-3-1)
CC[C@H](C=C[C@@H](C)[C@H]1CC[C@H]2[C@@H]3CC=C4C[C@@H](O)CC[C@]4(C)[C@@H]3CC[C@]12C)C(C)C,2.61%,3.97%,inactive,inactive,inactive,inactive,inactive,inactive,,,,
CN(C)CCOc1ccc(C(=C(CCCl)c2ccccc2)c2ccccc2)cc1,7.38%,,inactive,inactive,inactive,inactive,inactive,inactive,inactive,inactive,,
O=C1C(CCC(O)c2ccc(F)cc2)C(c2ccc(O)cc2)N1c1ccc(F)cc1 (stereo not drawn),-2.23%,1.16%,inactive,inactive,inactive,inactive,inactive,inactive,,,inactive,
COc1ccc2c(c1)CC[C@H]1[C@@H]2CC[C@]2(C)[C@@H](NCCCCCCN3C(=O)C=CC3=O)CC[C@H]12,-4.66%,-1.24%,inactive,inactive,inactive,inactive,inactive,inactive,,,,
CCCCC[C@H](O)C=C[C@H]1[C@H](O)CC(=O)[C@H]1CCCCCCC(=O)O,-2.88%,-0.203%,inactive,inactive,inactive,,,,,,,
CC[C@H](C)C(=O)O[C@H]1C[C@H](O)C=C2C=C[C@H](C)[C@H](CC[C@@H](O)C[C@@H](O)CC(=O)O)[C@H]21,7.09% and -6.87%,-3.34%,inactive,inactive,inactive,inactive,inactive,inactive,,,,
Cn1c(=O)c(Oc2ccc(F)cc2F)cc2cnc(NC3CCOCC3)nc21,-6.47%,-13.2%,inactive,inactive,inactive,inactive,inactive,inactive,,,,
Cc1ccc2c(=O)c3cccc(CC(=O)O)c3oc2c1C,,,inactive,inactive,inactive,inactive,inactive,inactive,inactive,inactive,inactive,inactive
CCOC(=O)N1c2ccc(C(F)(F)F)cc2[C@@H](N(Cc2cc(C(F)(F)F)cc(C(F)(F)F)c2)C(=O)OC)C[C@H]1CC,1.68%,,inactive,inactive,inactive,inactive,inactive,inactive,inactive,inactive,,
CCOc1ccccc1N=Nc1c(C)[nH]n(-c2nc(-c3ccccc3)cs2)c1=O,-0.405%,-3.32%,inactive,inactive,inactive,inactive,inactive,inactive,,,,
O=C(O)C1=CO[C@@H](O[C@@H]2O[C@H](CO)[C@H](O)[C@H](O)[C@H]2O)[C@@H]2C(CO)=CC[C@H]12,7.89%,-17.7%,inactive,inactive,inactive,inactive,inactive,inactive,,,inactive,
C#C[C@]1(O)CC[C@H]2[C@H]3CCc4cc(OC)ccc4[C@H]3CC[C@@]21C,-15.5%,2.86%,inactive,inactive,inactive,inactive,inactive,inactive,,,,
COc1ccc(C=CC(=O)Nc2ccccc2C(=O)O)cc1OC,7.16%,0.371%,inactive,inactive,inactive,inactive,inactive,inactive,,,,
CC(C)=CCCC(C)=CCCC(C)=CCCC(C)=CCCC(C)=CCCC(C)=CCCC(C)=CCCC(C)=CCCC(C)=CCO,4.17%,-3.52%,inactive,inactive,inactive,inactive,inactive,inactive,,,,
CNC(=O)[C@H](Cc1ccccc1)NC(=O)[C@H](CC(C)C)[C@H](CSc1cccs1)C(=O)NO,2.61%,0.205%,inactive,inactive,inactive,inactive,inactive,,,,,
COc1ccc2ccc(=O)oc2c1CC=C(C)C,,-31.4%,inactive,inactive,10.5 µM (active),11.8 µM (active),inactive,5.26 µM (active),,,,inactive
COC(=O)[C@H](c1ccccc1Cl)N1CCc2sccc2C1,,-0.568%,inactive,inactive,inactive,inactive,inactive,inactive,,,,inactive
CCNC(=O)[C@H]1O[C@@H](n2cnc3c(N)nc(NCCc4ccc(CCC(=O)O)cc4)nc32)[C@H](O)[C@H]1O,-0.875%,,inactive,inactive,inactive,inactive,inactive,inactive,inactive,inactive,inactive,
